B1: PhoQ; a variant is named by its letters at X, in order, P23837 (parent)
chain: MKKLLRLFFPLSLRVRFLLATAAVVLVLSLAYGMVALIGYSVSFDKTTFRLLRGESNLFYTLAKWENNKLHVELPENIDKQSPTMTLIYDENGQLLWAQRDVPWLMKMIQPDWLKSNGFHEIEADVNDTSLLLSGDHSIQQQLQEVREDDDDAEMTHSVAVNVYPATSRMPKLTIVVVDTIPVELKSSYMVWSWFIYVLSANLLLVIPLLWVAAWWSLRPIEALAKEVRELEEHNRELLNPATTRELTSLVRNLNRLLKSERERYDKYRTTLTDLTHSLKTPLXXLQXXLRSLRSEKMSVSDAEPVMLEQISRISQQIGYYLHRASMRGGTLLSRELHPVAPLLDNLTSALNKVYQRKGVNISLDISPEISFVGEQNDFVEVMGNVLDNACKYCLEFVEISARQTDEHLYIVVEDDGPGIPLSKREVIFDRGQRVDTLRPGQGVGLAVAREITEQYEGKIVAGESMLGGARMEVIFGRQHSAPKDE

The full ranking holds about 140,000 sequences; the median of “enrichment ratio after two sorts for PhoP signalling” is about 0, and the highest 2% start at about 11. The list comes from a sample in which the highest values are over-represented; it also holds similar and randomly drawn sequences.

The assay covers variants of B1. Nature of the assay: enrichment ratio after two sorts for PhoP signalling (ratio (wild type AVST 3.29)); higher = more functional. As to conditions: with PhoP (E. coli).
As to HPPD, the enrichment ratio is at most 0.25.
Under HRCR stands at most 0.25; under RAAD, at most 0.25.
Then GWLP, with at most 0.25; and FRVC, with at most 0.25.
Then SQQE, with at most 0.25; and KAQE, with at most 0.25; and SNQE, with 18.7.
For KSQE, the enrichment ratio is at most 0.25.
Then SLQE, with at most 0.25.
For TLQE, the enrichment ratio is 11.7.
Take RSER: the enrichment ratio is at most 0.25.
Then WLMW, with at most 0.25.
For the variant YVFS, the enrichment ratio is at most 0.25.
Under GCFM stands at most 0.25; under EFLK, at most 0.25.
Then PFLG, with at most 0.25; and TFAG, with 2.03.
For TFTG, the enrichment ratio came to 13.3.
For the variant WILG, the enrichment ratio is at most 0.25.
Turning to TFFG, the enrichment ratio was at most 0.25.
Under TFLG stands 11.8.
VSRM: the enrichment ratio was at most 0.25.
For TEYG, the enrichment ratio was determined as 1.95.
Then TAFP, with 0.47; and KAGI, with at most 0.25; and NAGI, with at most 0.25.
Then TAQQ, with 32.8; and TAGI, with 13.1; and LQQQ, with at most 0.25.
YTNC: the enrichment ratio was at most 0.25.
Then SRQY, with at most 0.25; and SQFA, with at most 0.25.
For TTNY, the enrichment ratio stood at 25.4.
Under YTNY stands at most 0.25; under TTYY, 2.55.
Then STNY, with 14.2.
Then TTNS, with 3.5; and HVQK, with at most 0.25; and PLIG, with at most 0.25.
Consider VDHE, for which the enrichment ratio is at most 0.25.
Under VHGF stands at most 0.25; under TMGF, 13.3.
Then WITF, with at most 0.25; and THGF, with 8.21; and AHGF, with at most 0.25.
Under KCGF stands at most 0.25; under TMHF, 1.51.
Turning to AIGF, the enrichment ratio is 11.6.
Under TMTF stands 11.5; under TGGF, 15; under CFGF, at most 0.25.
Under NVTF stands at most 0.25; under WAVD, at most 0.25.
Under HSRC stands at most 0.25; under RGHS, at most 0.25.
Consider VKVV, for which the enrichment ratio is at most 0.25.
Then MFSR, with at most 0.25; and LVPR, with at most 0.25; and GRNL, with at most 0.25.
Under YHIC stands at most 0.25.
On to PQKS, for which the enrichment ratio is at most 0.25.
Then SIVS, with 4.88; and MNGF, with 3.05; and NVGF, with at most 0.25.
With PLGF, the enrichment ratio was at most 0.25.
As to SLGF, the enrichment ratio is 10.1.
For EIGF, the enrichment ratio is 17.3.
Under EEGF stands at most 0.25.
Then TNGF, with 15.9.
Under TVGF stands 18.5; under TLGF, 12.8; under TVHF, at most 0.25.
For the variant TNHF, the enrichment ratio was at most 0.25.
Then EYGF, with at most 0.25; and EVNL, with at most 0.25; and TCLE, with at most 0.25.
Consider KQLE, for which the enrichment ratio is at most 0.25.
Then DCCE, with at most 0.25; and THTS, with 1.63.
Under SNKW stands at most 0.25; under SQFG, at most 0.25.
In the case of TNGD, the enrichment ratio was at most 0.25.
Under TNGL stands 12.6.
Then MNGI, with 5.05; and TNGI, with 15.2; and TNNL, with 0.757.
Under TLQF stands 15.7; under TLHF, at most 0.25; under KAQF, at most 0.25.
With MNGL, the enrichment ratio was determined as 9.61.
Then DQWL, with at most 0.25.
Under LLTH stands at most 0.25; under CFSY, at most 0.25; under QPRN, at most 0.25.
Then FNQY, with at most 0.25.
Take DTFM: the enrichment ratio is at most 0.25.
Then LQVE, with at most 0.25; and NMMI, with at most 0.25.
Then AMMS, with 1.12.
Under AMMV stands 21.8; under AMMQ, 13.1; under AMMD, at most 0.25.
In the case of AIMQ, the enrichment ratio is at most 0.25.
Under AMMI stands 15; under ADMQ, at most 0.25; under AMPV, at most 0.25.
Consider GMVM, for which the enrichment ratio worked out at 3.22.
With SNKV, the enrichment ratio is at most 0.25.
Then QQCV, with at most 0.25.
Consider HHKS, for which the enrichment ratio was at most 0.25.
Then ISVD, with at most 0.25; and AFGA, with at most 0.25.
Then NYGC, with at most 0.25; and WHYL, with at most 0.25.
Under QGWY stands 75.8; under QPGY, at most 0.25; under QGPY, at most 0.25.
For FFGY, the enrichment ratio was at most 0.25.
Under QGGY stands 14.3; under FFWY, at most 0.25.
Under QEIM stands at most 0.25; under AGIM, 11.8; under SAWM, 3.72.
Then TQWM, with at most 0.25; and TQRM, with at most 0.25.
For the variant TQGM, the enrichment ratio was 14.5.
Under NAIM stands at most 0.25; under MEIM, 48.5; under AGDM, at most 0.25.
As for MMIM, the enrichment ratio is at most 0.25.
For the variant AGRM, the enrichment ratio is at most 0.25.
Then SAIM, with 11.6; and GPHN, with at most 0.25.
On to RDSY, for which the enrichment ratio is at most 0.25.
Under HQTV stands at most 0.25; under ISLP, at most 0.25.
Then DTRI, with 1.89.
Then VMYN, with at most 0.25; and ITIM, with at most 0.25; and SGIM, with 23.7.
Turning to SGRM, the enrichment ratio is at most 0.25.
Then YTIM, with 1.25; and RGIM, with at most 0.25; and KYIM, with at most 0.25.
Then SGDM, with at most 0.25.
Then SEWM, with 3.99; and SEIM, with 15.1; and TGIM, with at most 0.25.
As to STIM, the enrichment ratio worked out at 15.3.
Then SRIM, with 13.7; and NCFV, with at most 0.25; and ACCP, with at most 0.25.
